Bioassay records (PubChem)
Only a selection was taken, and hits are over-represented in it overall.
PRC2 inh: inhibitors of human EZH2/PRC2 methyltransferase; actives 0.35% (n = 57,000); PRC2 H3K27 methylation, DELFIA TRF, 1 h; Q15910; inhibition, % at 12.5 µM;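 active means mean inhibition of replicates at least 50% and every single replicate also reaching 50%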;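 further: dimethyl H3K27 on biotinylated H3 21-44 peptide detected by antibody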
Target sequence (Q15910 whole entry, looked up): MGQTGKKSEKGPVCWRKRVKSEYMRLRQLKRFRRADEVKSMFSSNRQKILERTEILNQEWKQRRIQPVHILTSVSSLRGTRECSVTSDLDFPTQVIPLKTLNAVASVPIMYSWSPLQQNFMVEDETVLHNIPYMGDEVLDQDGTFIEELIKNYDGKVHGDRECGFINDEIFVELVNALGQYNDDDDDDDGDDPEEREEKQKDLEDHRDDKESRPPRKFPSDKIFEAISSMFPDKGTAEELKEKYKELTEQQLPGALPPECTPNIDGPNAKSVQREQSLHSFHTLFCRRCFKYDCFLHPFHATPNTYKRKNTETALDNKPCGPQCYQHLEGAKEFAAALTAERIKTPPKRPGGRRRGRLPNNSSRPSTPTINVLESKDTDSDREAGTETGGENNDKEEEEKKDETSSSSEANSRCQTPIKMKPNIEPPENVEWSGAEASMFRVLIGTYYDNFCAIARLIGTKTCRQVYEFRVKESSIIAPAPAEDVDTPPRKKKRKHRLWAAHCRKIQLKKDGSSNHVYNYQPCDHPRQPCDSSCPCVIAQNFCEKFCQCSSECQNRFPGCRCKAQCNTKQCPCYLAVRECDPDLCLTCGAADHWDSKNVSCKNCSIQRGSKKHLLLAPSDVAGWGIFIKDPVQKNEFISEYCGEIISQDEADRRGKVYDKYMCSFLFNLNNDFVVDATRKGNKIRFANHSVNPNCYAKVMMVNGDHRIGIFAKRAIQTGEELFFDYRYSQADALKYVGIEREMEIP
A number is an active result; . = inactive.

SMILES	PRC2 inh
O=C(CSc1n[nH]c(-c2ccc(Cl)cc2Cl)n1)Nc1ccc(F)cc1	.
C/C=C1/[C@H](O[C@@H]2O[C@H](CO)[C@@H](O)[C@H](O)[C@H]2O)OC=C(C(=O)OC)[C@H]1CC(=O)OCCc1ccc(OC(=O)C[C@@H]2C(C(=O)OC)=CO[C@@H](O[C@@H]3O[C@H](CO)[C@@H](O)[C@H](O)[C@H]3O)/C2=C/C)cc1	61
C[C@@H]1CN([C@H](C)CO)C(=O)c2cc(NS(=O)(=O)c3cccs3)ccc2O[C@@H]1CN(C)Cc1ccccc1	.
Cc1ccc(-c2ccc3c(c2)O[C@H](CN(C)Cc2ccc(C(=O)O)cc2)[C@@H](C)CN([C@@H](C)CO)S3(=O)=O)cc1	.
Cc1[nH]c(=S)[nH]c(=O)c1Cc1ccc(C(=O)O)o1	.
CCN(CC(=O)Nc1ccc(Cl)cc1C)S(=O)(=O)c1ccc(C)cc1	.
COc1cccc(C#Cc2cnc3c(c2)C(=O)N([C@H](C)CO)C[C@@H](C)[C@H](CN(C)C(=O)C2CCCCC2)O3)c1	95.2
CN(C)S(=O)(=O)N(CC(=O)O)c1ccccc1	.
CC(=O)CCC1C2C(O)C(C(C)C)C(OC(=O)/C=C/c3ccccc3)CC12C (centres undefined)	.
O=C(/C=C/c1ccc(O)cc1)O[C@@H]1CC(O)(C(=O)O)C[C@@H](OC(=O)/C=C/c2ccc(O)cc2)C1O (some centres undefined)	76
CSc1cccc(NC(=O)CN(c2ccc3c(c2)OCCO3)S(C)(=O)=O)c1	.
N#CCCn1c(CC(N)=O)nc2ccccc21	.
Cc1ccc(-c2cc(C(=O)NCc3cccnc3)c3cc(Br)ccc3n2)cc1	.
C[C@@H]1O[C@@H](O[C@@H]2[C@@H](O)[C@H](Oc3c(-c4ccc(O)cc4)oc4cc(O)cc(O)c4c3=O)O[C@H](CO)[C@H]2O)[C@H](O)[C@H](O)[C@H]1O	59
C[C@@H]1CN([C@H](C)CO)S(=O)(=O)c2ccc(/C=C/c3ccccc3)cc2O[C@H]1CN(C)Cc1ccccc1	.
COc1cc(Cl)c(/C=N\NC(=O)CCCCC(=O)NO)c(Cl)c1OC	.
CCc1ccc(OCC(=O)Nc2ccccc2C#N)cc1	.
COc1cc(Br)cc(/C=N/NC(=O)CCCCC(=O)NO)c1O	.
CC1(C)CC[C@]2(C(=O)O[C@@H]3O[C@H](CO)[C@@H](O)[C@H](O)[C@H]3O)CC[C@]3(C)C(=CCC4[C@@]5(C)C[C@@H](O)[C@H](O)C(C)(C)C5CC[C@]43C)C2[C@@H]1O (some centres undefined)	68
OC(COc1ccc(Cl)cc1)Cn1cnc(-c2ccccc2)c1 (centres undefined)	.
C[C@@H]1CC[C@]2(C(=O)O[C@@H]3O[C@H](CO)[C@@H](O)[C@H](O)[C@H]3O)CC[C@]3(C)C(=CCC4[C@@]5(C)C[C@@H](O)[C@H](O)C(C)(C)C5CC[C@]43C)C2[C@]1(C)O (some centres undefined)	.
COc1ccc(S(=O)(=O)N(C)CC(=O)Nc2cccc(F)c2)cc1Cl	.
CC(C)c1ccc(NC(=O)CNS(=O)(=O)c2ccc(Br)cc2)cc1	.
COc1ccc(N(C(=O)C2CCCCC2)S(=O)(=O)c2cccc3cccnc23)cc1	.
O=C(CCCCCCC(=O)Nc1ccccc1O)N/N=C/c1ccc(N(c2ccccc2)c2ccccc2)cc1	.
SMILES	PRC2 inh
Cc1cc(C)nc(SCC(=O)c2ccc(Oc3ccccc3)cc2)n1	57
CCC(Sc1nc2ccccc2s1)C(=O)Nc1ccc(Br)cc1 (centres undefined)	.
CCCCOC(=O)c1ccc(N)cc1	.
O=C(CSc1nc2sc3c(c2c(=O)[nH]1)CCCC3)N(c1ccccc1)c1ccccc1	.
Cc1ccc(S(=O)(=O)N(C(=O)C2CCCCC2)c2ccc3oc(=O)sc3c2)c(C)c1	53.6
O=C1c2c(O)cc(O)cc2OC(c2ccc(O)cc2)C1C1C(=O)c2c(O)cc(O)cc2OC1c1ccc(O)cc1 (centres undefined)	.
C[C@H]1CN([C@@H](C)CO)C(=O)c2cc(NS(=O)(=O)c3cccs3)ccc2O[C@@H]1CN(C)Cc1ccc(-c2ccccc2)cc1	72
CC1(OC(=O)/C=C/c2ccccc2)CC(O)C2C=COC(OC3OC(CO)C(O)C(O)C3O)C21 (centres undefined)	.
O=c1c(OC2OC(CO)C(O)C(O)C2OC2OC(CO)C(O)C(O)C2O)c(-c2ccc(O)cc2)oc2cc(O)cc(O)c12 (centres undefined)	87
O=C(CSc1ncn[nH]1)N(c1ccccc1)c1ccccc1	.
O=C(COc1ccccc1[N+](=O)[O-])Nc1ccc2oc(-c3ccc(F)cc3Cl)nc2c1	.
O=C(COc1ccc(Br)cc1C(=O)Nc1ccc(Cl)cc1)NC1CC1	.
Cc1ccc(C(=O)O)cc1NC(=O)COc1ccc(I)cc1	.
C=C(C(=O)O)C1CCC2(C)CCC(O)C2(C(C)=O)C1 (centres undefined)	.
Cc1cc(Oc2ccccc2)nc(SCC(N)=O)n1	.
C[C@H](CO)N1C[C@H](C)[C@H](CN(C)Cc2ccccc2)Oc2cc(C3=CCCCC3)ccc2S1(=O)=O	.
O=C(CSc1nc2ccccc2s1)Nc1cccc(Cl)c1Cl	.
O=C(CSc1nnc(-c2ccco2)n1-c1cccc2ccccc12)Nc1ccc(C(=O)O)cc1	.
C/C(=C\C(=O)O)CCC1C(C)(O)CCC2C(C)(CO)CCCC12C (centres undefined)	65
COc1cc(/C=C/C(=O)CC(=O)/C=C/c2ccc(O)c(OC)c2)ccc1O	.
C=C1CCC2C(C)(CO)CCCC2(C)C1CC/C(C)=C/C(=O)O (centres undefined)	.
O=C(COc1cc(Cl)c(Cl)cc1Cl)NCc1ccco1	.
O=C(CSc1nc2ccccc2s1)Nc1ccc(Cl)cc1	.
CCOC(=O)[C@H](Cc1ccccc1)NC(=O)CN=[N+]=[N-]	.
COC(=O)c1sccc1-c1ccc(-c2ccn(C(=O)c3ccc(Cl)cc3)n2)o1	.
SMILES	PRC2 inh
COc1cc(/C=C/C(=O)O[C@@H]2C[C@@](O)(C(=O)O)C[C@@H](O)[C@@H]2O)ccc1O	90
COc1ccc(-c2cc3ccccc3oc2=O)cc1NC(=O)COc1ccc(C(C)(C)C)cc1	.
COc1ccc(Cl)cc1NC(=O)C12CCC(C)(c3nc4ccccc4nc31)C2(C)C (centres undefined)	.
C[C@H](CO)N1C[C@H](C)[C@@H](CN(C)Cc2ccc(F)cc2)Oc2cc(Br)ccc2S1(=O)=O	58.1
Cc1cc(S(=O)(=O)NCC(=O)O)ccc1Cl	.
COc1cc2c(=O)c(-c3ccc(O)cc3)coc2cc1O[C@@H]1O[C@@H](C)[C@H](O)[C@@H](O)[C@H]1O	.
O=C(CSc1n[nH]c(-c2ccc(Cl)cc2Cl)n1)Nc1cc(C(F)(F)F)ccc1Cl	.
COc1ccccc1NC(=O)COc1ccc(Cl)cc1CO	.
